Compounds with a hit are over-represented: about 11% of the library has one in this group of screens.
IMPase cell inh – membrane-permeable compound that blocks inositol monophosphatase. P97697. CHO-M1 cells, IP1 accumulation, HTRF TR-FRET ratio. inhibition (IP1 accumulation), % at 46.1 µM. 120,000 tested, under 10 active. AID 901; active = well fitted curve in the direction sought with a large enough effect in the signal ratio, not every such curve was filed as active; inconclusive = small, poorly fitted or top-dose-only effect, or a change in a side signal; inactive = no such curve, though single readings can be large or run the other way; the % refers to the signal ratio;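 note: cells stimulated with carbachol in lithium chloride buffer; plate controls were DMSO basal wells for no effect and reference inhibitor wells for full effect; higher means more IMPase inhibition seen as more IP1 and lower FRET ratio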
Target sequence (P97697 whole entry, looked up): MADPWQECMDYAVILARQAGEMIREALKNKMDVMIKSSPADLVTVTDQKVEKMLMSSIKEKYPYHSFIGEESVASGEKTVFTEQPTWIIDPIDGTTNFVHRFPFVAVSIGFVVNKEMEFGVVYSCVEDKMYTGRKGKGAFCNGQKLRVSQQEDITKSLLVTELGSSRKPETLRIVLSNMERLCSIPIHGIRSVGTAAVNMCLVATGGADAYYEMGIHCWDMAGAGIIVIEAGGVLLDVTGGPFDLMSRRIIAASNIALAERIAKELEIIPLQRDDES
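CHO-M1 cells (CHO stably expressing M1 receptor), compound up to 46 uM final, stimulated with carbachol (50 uM as added) in buffer with 50mM LiCl, pH 7.4, 30 min at 37C. Cytosolic IP1 read by TR-FRET; AC50 from Hill fits.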
HPGD inh – HPGD (human) dehydrogenase inhibition. 150,000 tested, 4.3% active. AID 894. Potency, µM, for inactives: top-dose activity change, negative = inhibition, usual class: inhibitors. P15428. purified HPGD, NADH fluorescence kinetic, PGE2 substrate; note: potency is the fitted concentration of half-maximal effect
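20 nM HPGD preincubated 15 min at room temperature with compound in 50 mM Tris-HCl pH 8, 0.01% Tween 20. Started with 1 mM NAD+ and 30 uM prostaglandin E2; NADH fluorescence (360/450 nm) read 5 times over 30-s intervals, last minus first.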
ALDH1A1 block – inhibitors of human aldehyde dehydrogenase 1A1. P00352. Purified ALDH1A1, NADH fluorescence, propionaldehyde substrate. Potency, µM (titrated, usually from 75.3 µM), for the others: at the top dose activity, negative = inhibition, usual class: inhibitors. 220,000 tested, 7.3% active. AID 1030;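 note: potency is the fitted concentration of half-maximal effect; plate controls were no enzyme wells and a reference inhibitor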
IMPase Li cell – IMPase inhibition in cells with lithium potentiation; CHO-M1 cells, IP1 TR-FRET (IP-One), carbachol + lithium; Potency, µM (highest dose often 59.4 µM), inactives show top-dose activity, negative = IMPase inhibition, hits mostly inhibitors; 210,000 tested, 0.35% active; AID 1457; active = well fitted curve in the direction sought with a large enough effect; inconclusive = small, poorly fitted or top-dose-only effect, or another doubt; inactive = no such curve, though single readings can be large; an effect the other way counts as inactive or inconclusive;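 note: IP1 builds up when IMPase is blocked and the TR-FRET signal falls; potency is the fitted concentration of half-maximal effect; plate controls were basal vehicle for no effect and high inhibitor control for full effect; nearly all actives have a fitted effect of over 50% in size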
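Test compounds were applied to CHO-M1 cells previously cultured for 16–30 h at 2000 per well. A small lithium amount accompanied them; after 30 min at 37C, IP1 was quantified by TR-FRET.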
NPSR antagonist – blocks cAMP signaling of the human neuropeptide S receptor; CHO-NPSR cells, cAMP TR-FRET, antagonist mode; Potency, µM (series often up to 38.3 µM), for the others: at the highest dose activity change, negative = inhibition, actives largely listed as inhibitors; 220,000 tested, 1% active; AID 1461; active = well fitted curve in the direction sought with a large enough effect; inconclusive = small, poorly fitted or top-dose-only effect, or another doubt; inactive = no such curve, though single readings can be large; an effect the other way counts as inactive or inconclusive; note: potency is the fitted concentration of half-maximal effect; nearly all actives have a fitted effect of over 50% in size
Target sequence (Q6W5P4 whole entry, looked up): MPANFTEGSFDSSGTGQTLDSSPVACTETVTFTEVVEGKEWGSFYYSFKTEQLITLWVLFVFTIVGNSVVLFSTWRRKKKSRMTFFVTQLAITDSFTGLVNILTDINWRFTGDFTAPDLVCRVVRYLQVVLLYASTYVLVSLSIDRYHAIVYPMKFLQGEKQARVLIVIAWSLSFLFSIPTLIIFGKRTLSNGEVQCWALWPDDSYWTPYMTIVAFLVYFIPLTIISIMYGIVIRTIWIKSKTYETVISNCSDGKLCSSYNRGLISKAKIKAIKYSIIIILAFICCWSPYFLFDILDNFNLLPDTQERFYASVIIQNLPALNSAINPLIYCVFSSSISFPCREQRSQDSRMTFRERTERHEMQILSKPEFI
PNC assembly inh – blocks assembly of the perinucleolar compartment | PC3M PTB-GFP, PNC prevalence imaging, 16 h; hits give low values | activity change (PNC), negative = inhibition, % at 10 µM | 140,000 tested, 3.1% active | AID 2417;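 active = readout at or below -70, meaning at least 70% loss of cells showing the perinucleolar compartment, a nuclear body marking cancer cells; inconclusive = readout between -30 and a set limit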;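 note: plate controls were DMSO wells for no effect and camptothecin positive control wells for full effect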
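PC3M cells stably expressing PTB-GFP, 750–1000 cells/well, treated 16 h at 37 °C with compound (23 nl of library stock), in duplicate. After paraformaldehyde fixation and Hoechst stain, imaged at 20x; PNC prevalence scored by image analysis.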
Numbers without * were called inactive; ? = inconclusive; · = no result given; [ ] = another dose, or the depositor's remark. Unless noted, calls come from the whole dose curve; as a rule, active = well fitted inhibition curve with a large enough effect (not every such curve was filed as active); inconclusive = small, poorly fitted or top-dose-only effect, or another doubt; inactive = no such curve, though single readings can be large or run the other way. Unless noted, % is set by controls: 0 for no effect and ±100 for the full control effect.

SMILES	IMPase cell inh	HPGD inh	ALDH1A1 block	IMPase Li cell	NPSR antagonist	PNC assembly inh
CC(C)Cc1n[nH]c(=O)[nH]1	-7.0	-12.2%	10.7%	0.2%	-3.3%[46.1 µM]	12.7
CCOC(=O)c1c(C)[nH]c(N=Nc2ccccc2C)c1C	15.3	-14.4%	-0.8%	20.0%[38.3 µM]	?	?
O=C(NC(=S)Nc1ccc(N2CCOCC2)c(Cl)c1)C(c1ccccc1)c1ccccc1	5.8	-17.8%	11.2µM*	-0.4%[38.3 µM]	?	?
COc1cc(/C=C2\SC(=O)N(c3cccc(Cl)c3)C2=O)cc([N+](=O)[O-])c1O	·	·	0.891µM*	13.3%	37.2%	·
COc1cc(/C=C2/C(=O)ON=C2c2ccccc2)ccc1O	·	11.2µM*	?	13.3%	?	28.9
COc1cc2nc(=S)n3[nH]c(CCn4nc(C)cc4C)nc3c2cc1OC	?	?	?	10µM*	-6.2%[46.1 µM]	-27.1
Cc1cc(C)n(-c2nc(Nc3ccccc3)nc(-n3nc(C)cc3C)n2)n1	-9.6	-8.0%	8.6%	?	3.9%[46.1 µM]	?
CCN(CC)c1ccc(/C=N/Nc2ccc(C)cc2)c(O)c1	-6.3	31.6µM*	10µM*	3.1%	-3.6%	-12.1
O=C(c1ccccc1)N1CCN(S(=O)(=O)N2CCCCC2)CC1	-2.1	-4.3%	-1.5%	12.6%[38.3 µM]	-7.9%[46.1 µM]	?
Cn1cnc([N+](=O)[O-])c1Nc1ccc(O)cc1	8.9	·	25.1µM*	·	-13.0%[46.1 µM]	-23.2
CCOC(=O)C1CCCN(c2cc(NCCCO)c([N+](=O)[O-])c3nonc23)C1 (centres undefined)	·	12.6µM*	?	-0.4%	-5.6%	?
COCCCNC(=O)c1ccc(N(C)S(C)(=O)=O)cc1	-12.3	-12.7%	-4.0%	17.4%[38.3 µM]	2.9%[46.1 µM]	?
CN1C(=O)/C(=N\OC(=O)c2cccc3ccccc23)c2ccccc21	2.0	?	14.1µM*	24.3%[38.3 µM]	-11.8%[46.1 µM]	37.5
O=C(NCC1CCCO1)c1ccc(COc2ccccc2Br)cc1 (centres undefined)	·	3.98µM*	1.5%	-12.2%	-3.6%	20.4
C=CCOC(=O)C1=C[C@@H](C2CCCCC2)C[C@@H](OCc2ccc(CO)cc2)O1	·	·	1µM*	10.7%	35.2%	·
Cc1ccc(/C(N)=N/OC(=O)c2ccc(C)cc2Cl)cc1	·	?	-0.8%	2.5%	10.1%	1.7
CCCCN(CCCNC(=O)C1CCN(S(=O)(=O)N2CCOCC2)CC1)c1ccccc1	-6.0	·	?	·	-13.5%[46.1 µM]	-16.8
COc1cc2cc(CN(CCc3cccc(C)c3)C(=S)NCCCN(C)C)c(=O)[nH]c2cc1OC	·	?	?	5.7%	10.6%	-0.6
O=C(CCCn1c(=S)[nH]c2ccc(Br)cc2c1=O)NCC1CCCO1 (centres undefined)	-2.3	7.08µM*	1.41µM*	11.5%[38.3 µM]	-19.6%[46.1 µM]	14.5
Brc1ccc(-c2csc(NNC3=NCCCCC3)n2)cc1	-0.2	·	11.2µM*	·	-3.9%[46.1 µM]	-21.8
Cc1cccc(NC(=S)NCc2cccs2)c1	·	·	-1.7%	-0.6%	-22.6%	·
O=C(C(c1ccccc1)c1ccccc1)N1CC[C@@]2(O)CCCC[C@H]2C1	·	·	·	·	-6.9%	·
CCOc1ccc(C2CC(=O)c3c([nH]c(C(=O)OCCOc4ccccc4)c3C)C2)cc1 (centres undefined)	-1.8	·	·	·	·	·
O=C1C2ON(c3ccccc3)C(c3ccncc3)C2C(=O)N1c1ccc(N2CCOCC2)cc1 (centres undefined)	5.9	2.4%	-7.5%	11.1%[38.3 µM]	-3.0%[46.1 µM]	4.9
CC(/C=N/NC(=O)c1cccs1)=C\c1ccco1	·	·	7.94µM*	-0.5%	-25.6%	·
SMILES	IMPase cell inh	HPGD inh	ALDH1A1 block	IMPase Li cell	NPSR antagonist	PNC assembly inh
COc1ccccc1-n1cnnc1SCc1csc(-c2ccccc2)n1	0.2	-7.8%	?	17.1%[38.3 µM]	-12.3%[46.1 µM]	-5.4
CCOC(=O)c1c(C)cccc1OCC(N)=O	-0.2	-8.6%	-4.7%	7.4%	0.6%[46.1 µM]	-100.0*
COC(=O)CS(=O)(=O)c1nnc([C@H](Cc2ccccc2)NC(=O)OC(C)(C)C)o1	19.7	11.2µM*	8.91µM*	57.9%[38.3 µM]	7.94µM*	?
COc1ccccc1OCCCOc1c(Cl)cc(C)cc1Cl	·	14.1µM*	-1.9%	17.5%	-12.4%	-1.6
Cc1ccc(-n2nnnc2-c2nc3ccccc3s2)cc1	·	-28.9%	-0.2%	-21.8%	?	-134.0*
CC(C)(C)NC(=O)C(=O)NN=C1CCCCCC1	·	·	4.4%	-1.4%	7.0%	·
C=CCn1c(N)cc(=O)nc1SCC(=O)N1CCN(c2ccc(F)cc2)CC1	3.8	-7.4%	14.1µM*	-4.5%[38.3 µM]	-4.7%[46.1 µM]	5.9
COc1ccc(NS(=O)(=O)c2cc(-c3nnnn3C)ccc2OC)cc1	2.9	-6.0%	0.794µM*	-3.3%[38.3 µM]	-4.8%[46.1 µM]	25.5
COc1ccc(NC(=O)NC(C)C2CC3CCC2C3)cc1 (centres undefined)	·	·	?	3.8%	15.2%	·
COC(=O)C1CSC(C(=O)OC)N1C(=O)Nc1ccccc1 (centres undefined)	8.2	-2.9%	7.0%	0.8%[38.3 µM]	-3.8%[46.1 µM]	37.7
CCCc1nnc(SCC(=O)N2CCCC(C)C2)n1CCOC (centres undefined)	·	·	-0.1%	-2.2%	8.5%	·
O=C(O)c1ccc(CSc2nnc(SCc3ccccc3)s2)cc1	-9.7	20µM*	-13.7%	-1.0%[38.3 µM]	-6.3%[46.1 µM]	7.2
CCC1CO1 (centres undefined)	·	-4.5%	-2.1%	-7.1%	·	·
Cc1ccc(S(=O)(=O)NCC(=O)Nc2cccc([N+](=O)[O-])c2)cc1	·	·	-15.2%	1.7%	-0.8%	·
COc1cccc(/C=N/NC(=O)C(=O)N/N=C/c2cccc(OC)c2O)c1O	·	·	11.3%	0.6%	3.8%	·
CCOc1c(Cl)cc(C(=O)Nc2ccccc2-c2ccccc2)cc1Cl	5.0	?	?	-0.2%[38.3 µM]	-27.9%[46.1 µM]	?
CCCc1[nH]nc2c1C(c1cc(OC)cc(OC)c1)C(C#N)=C(N)O2 (centres undefined)	1.2	-26.3%	-7.8%	-8.0%[38.3 µM]	-17.0%[46.1 µM]	-12.2
N#C/C(=C\c1ccc([N+](=O)[O-])o1)C(=O)Nc1ccc(F)cc1	·	·	11.2µM*	10.0%	-47.4%	·
Cc1cc(C(F)(F)F)nn1CC(=O)Nc1ccc(Br)c2cccnc12	-11.8	-14.3%	-7.3%	9.3%	-9.1%[46.1 µM]	-100.0*
N#Cc1cc2c([nH]c1=S)CCCC2	·	14.1µM*	8.91µM*	-20.3%	8.2%	17.6

Compound activity deposited in PubChem BioAssay by National Center for Advancing Translational Sciences (NCATS).
